Data on 54 compounds can be found in the antibiotic and cytotoxicity screens of Wong et al. (2023).

Each structure is given as a SMILES string. Hit rate of the full screen: of about 39,000 compounds, about 3,300 (8.5%) were called active. The entries come from a sample that favours actives as a whole.

The subject of the test is HepG2. The test can be described thus: cytotoxicity call (relative viability < 0.9). Conditions: 10 µM.
As to `C[C@@H]1CCCCO[C@H](CN(C)CC2CCCCC2)[C@H](C)CN([C@@H](C)CO)C(=O)c2cc(NC(=O)Nc3ccc(C(F)(F)F)cc3)ccc2O1`, the cytotoxicity call is “active”.
The result for `C[C@@H]1CCCCO[C@H](CN(C)Cc2ccc3c(c2)OCO3)[C@@H](C)CN([C@@H](C)CO)C(=O)c2cc(NC(=O)Nc3ccc(C(F)(F)F)cc3)ccc2O1` reads “active”; that for `C[C@@H]1CN([C@H](C)CO)C(=O)c2cc(NC(=O)Nc3cccc4ccccc34)ccc2O[C@@H]1CN(C)CC1CCCCC1`, “active”.
The result for `C[C@@H]1CCCCO[C@H](CN(C)S(=O)(=O)c2ccc(Cl)cc2)[C@@H](C)CN([C@H](C)CO)C(=O)c2cc(NC(=O)Nc3ccc(C(F)(F)F)cc3)ccc2O1` reads “active”; that for `CC(C)NC(=O)N(C)C[C@H]1Oc2c(NS(=O)(=O)c3ccc(F)cc3)cccc2C(=O)N([C@H](C)CO)C[C@@H]1C`, “inactive”.
For the compound `C[C@@H]1CCCCO[C@@H](CN(C)CC2CCCCC2)[C@@H](C)CN([C@H](C)CO)C(=O)c2cc(NC(=O)Nc3ccc(C(F)(F)F)cc3)ccc2O1`, the cytotoxicity call was “active”.
With `C=CC(=O)Nc1cccc(C)c1Nc1ncc2cc(-c3c(Cl)c(OC)cc(OC)c3Cl)ccc2n1`, the cytotoxicity call was “active”.
As to `C[C@@H]1CN([C@@H](C)CO)C(=O)c2cc(NC(=O)Nc3ccc4c(c3)OCO4)ccc2O[C@H]1CN(C)C(=O)Nc1ccc(C(F)(F)F)cc1`, the cytotoxicity call is “inactive”.
Under `COC1=C(OC)C(=O)C(C/C=C(\C)CC/C=C(\C)CC/C=C(\C)CC/C=C(/C)CC/C=C(\C)CC/C=C(\C)CC/C=C(\C)CC/C=C(\C)CC/C=C(\C)CCC=C(C)C)=C(C)C1=O` stands “inactive”; under `C[C@@H]1CN([C@H](C)CO)C(=O)c2cc(NS(=O)(=O)c3ccccc3)ccc2O[C@@H]1CN(C)Cc1ccc(Oc2ccccc2)cc1`, “active”; under `Cc1ccc(S(=O)(=O)Nc2ccc3c(c2)CC(=O)N([C@H](C)CO)C[C@@H](C)[C@@H](CN(C)Cc2ccc(-c4ccccc4)cc2)O3)cc1`, “active”.
Under `COc1ccc(CN(C)C[C@@H]2Oc3ccc(NC(=O)Nc4ccc(C(F)(F)F)cc4)cc3C(=O)N([C@H](C)CO)C[C@H]2C)cc1` stands “active”.
Consider `c1ccc(-c2nc3ccccc3o2)cc1`, for which the cytotoxicity call is “inactive”.
Under `COc1ccc(S(=O)(=O)Nc2ccc3c(c2)C(=O)N([C@@H](C)CO)C[C@@H](C)[C@@H](CN(C)Cc2ccc(C(=O)O)cc2)OCCCC[C@@H](C)O3)cc1` stands “inactive”; under `C[C@H]1CN([C@@H](C)CO)C(=O)Cc2cc(NC(=O)Nc3ccc(C(F)(F)F)cc3)ccc2O[C@@H]1CN(C)S(=O)(=O)c1ccc(Cl)cc1`, “active”; under `Cc1ccc(S(=O)(=O)N[C@@H](Cc2ccccc2)C(=O)NCCCn2cc(-c3cccc(/C=C/C(=O)NO)c3)nn2)cc1`, “active”.
Under `C[C@@H]1CN([C@@H](C)CO)C(=O)c2cc(NC(=O)Nc3cccc4ccccc34)ccc2O[C@@H]1CN(C)Cc1ccc2c(c1)OCO2` stands “active”; under `O=C1N[C@@H](Cc2c[nH]c3ccccc23)COC(=O)[C@H](Cc2ccc(F)cc2)CCC=CC[C@H]1CC(=O)N(CCO)Cc1ccccc1`, “inactive”; under `C[C@@H]1CN([C@@H](C)CO)C(=O)c2cccc(NC(=O)CCCCCC(=O)Nc3ccccc3N)c2O[C@H]1CN(C)C(=O)Nc1ccc(C(F)(F)F)cc1`, “inactive”.
The result for `CN(C)C(=O)C[C@@H]1CC[C@@H]2[C@@H](COc3ccc(NS(=O)(=O)c4cccc(F)c4)cc3C(=O)N2C)O1` reads “inactive”.
With `C[C@H]1CN([C@@H](C)CO)C(=O)c2cccc(NS(=O)(=O)c3cn(C)cn3)c2O[C@@H]1CN(C)C(=O)Nc1ccc2c(c1)OCO2`, the cytotoxicity call is “inactive”.
The result for `C[C@@H]1CCCCO[C@H](CN(C)Cc2ccc3c(c2)OCO3)[C@H](C)CN([C@@H](C)CO)C(=O)c2cc(NC(=O)Nc3ccc(F)cc3)ccc2O1` reads “active”.
The result for `C=CC[C@@H](CC(=O)N(CCO)Cc1ccccc1)C(=O)N[C@H](COC(=O)[C@@H](CC=C)Cc1ccc(F)cc1)Cc1c[nH]c2ccccc12` reads “active”.
As for `C[C@H]1CN([C@@H](C)CO)C(=O)c2cc(NC(=O)Nc3cccc4ccccc34)ccc2O[C@@H]1CN(C)Cc1ccc(-c2ccccc2)cc1`, the cytotoxicity call is “active”.
Under `C[C@@H]1CCCCO[C@@H](CN(C)CC2CC2)[C@@H](C)CN([C@H](C)CO)C(=O)c2cc(NC(=O)Nc3ccc(F)cc3)ccc2O1` stands “inactive”; under `C[C@@H]1CN([C@@H](C)CO)C(=O)c2cc(NC(=O)Nc3ccc(C(F)(F)F)cc3)ccc2O[C@@H]1CN(C)C(=O)NC1CCCCC1`, “active”; under `CCN(CC)CCNc1ccc(CO)c2sc3ccccc3c(=O)c12`, “active”.
Under `C[C@H]1COC(=O)[C@H](Cc2ccc(F)cc2)CC=CC[C@@H](CC(=O)N[C@H](CO)Cc2ccccc2)C(=O)N1` stands “inactive”; under `CCN(CCCc1ccccc1)CCCc1ccccc1.O=C(O)CC(O)(CC(=O)O)C(=O)O`, “inactive”; under `COc1ccc(NC(=O)Nc2ccc3c(c2)C(=O)N([C@H](C)CO)C[C@H](C)[C@H](CN(C)C(=O)Nc2cccc4ccccc24)O3)cc1`, “inactive”.
On to `C[C@@H]1CN([C@H](C)CO)C(=O)Cc2cc(NS(=O)(=O)c3ccc(Cl)cc3)ccc2O[C@@H]1CN(C)C`, for which the cytotoxicity call is “inactive”.
As for `C[C@H](CO)N1C[C@H](C)[C@H](CN(C)Cc2ccc3c(c2)OCO3)Oc2ccc(NC(=O)Nc3ccc(C(F)(F)F)cc3)cc2CC1=O`, the cytotoxicity call was “active”.
The result for `O=C(Nc1ccno1)NN1CCOCC1` reads “inactive”; that for `CN(C)CCC=C1c2ccccc2COc2ccc(CC(=O)O)cc21.Cl`, “inactive”; that for `COc1cc2c(cc1OC)CN(C(=O)[C@H]1[C@@H]3C(=O)O[C@@H](c4ccccc4)[C@@H](c4ccccc4)N3[C@@H](c3ccccc3OCCO)[C@]13C(=O)Nc1ccc(C#CC4=CCCCC4)cc13)CC2`, “inactive”.
Consider `C[C@@H]1O[C@H](O[C@H]2[C@H](OC(=O)[C@]34CCC(C)(C)C[C@@H]3C3=CC[C@@H]5[C@@]6(C)CC[C@H](O[C@@H]7O[C@@H](C)[C@H](O[C@@H]8OC[C@@H](O)[C@H](O)[C@H]8O)[C@@H](O)[C@H]7O)C(C)(C)[C@@H]6CC[C@@]5(C)[C@]3(C)C[C@@H]4O)OC[C@H](O)[C@H]2O)[C@H](O)[C@H](O)[C@H]1O[C@@H]1O[C@H](CO)[C@@H](O)[C@H](O)[C@H]1O`, for which the cytotoxicity call is “inactive”.
The result for `C[C@@H]1CCCCO[C@@H](CN(C)C(=O)c2ccccc2)[C@H](C)CN([C@@H](C)CO)C(=O)c2cc(NC(=O)Cc3ccccc3)ccc2O1` reads “inactive”.
The result for `CCS(=O)(=O)N1CC[C@]2(CC1)CN([C@@H](CO)c1c2c2ccc(cc2n1C)OC)S(=O)(=O)c1ccccc1` reads “inactive”.
Under `CC(C)CC#Cc1ccc2c(c1)O[C@H](CN(C)C(=O)C1CCOCC1)[C@@H](C)CN([C@@H](C)CO)S2(=O)=O` stands “inactive”.
As to `C[C@@H]1CCCCO[C@@H](CN(C)C)[C@H](C)CN([C@@H](C)CO)C(=O)c2cc(NC(=O)Nc3cccc4ccccc34)ccc2O1`, the cytotoxicity call was “inactive”.
The result for `CC(C)NC(=O)Nc1ccc2c(c1)C(=O)N([C@H](C)CO)C[C@H](C)[C@H](CN(C)C(=O)Nc1ccc(C(F)(F)F)cc1)OCCCC[C@H](C)O2` reads “inactive”; that for `CCn1c(=O)cc(N2CCC(C)CC2)[nH]c1=O`, “inactive”; that for `COc1ccc(S(=O)(=O)N(C)C[C@H]2Oc3ccc(NC(=O)Nc4cccc5ccccc45)cc3C(=O)N([C@H](C)CO)C[C@H]2C)cc1`, “inactive”.
Under `CC(C)CC(=O)N[C@H](C(=O)N[C@H](C(=O)N[C@@H](CC(C)C)[C@@H](O)CC(=O)N[C@@H](C)C(=O)N[C@@H](CC(C)C)[C@@H](O)CC(=O)O)C(C)C)C(C)C` stands “inactive”; under `CCOC(=O)[C@H]1C/C=C/C[C@H](C(=O)OCC)C(=O)O[C@H]2[C@@H](OC)O[C@H](CO)[C@@H](OC(=O)c3ccc(Br)cc3)[C@@H]2OC1=O`, “inactive”.
On to `C[C@@H]1CCCCO[C@@H](CN(C)C(=O)C2CCCCC2)[C@H](C)CN([C@@H](C)CO)C(=O)c2cc(NC(=O)Nc3ccc(F)cc3)ccc2O1`, for which the cytotoxicity call was “inactive”.
The result for `O=C1c2ccccc2[C@@]2(Cc3ccccc3N(CC(F)(F)F)C2=O)[C@H](c2ccc(CO)cc2)N1C1CCCCC1` reads “inactive”; that for `COc1ccc(-c2oc3cc(O[C@@H]4O[C@@H](C)[C@H](O)[C@@H](O)[C@H]4O)cc(O)c3c(=O)c2O[C@@H]2O[C@H](CO)[C@@H](O)[C@H](O)[C@H]2O)cc1`, “inactive”.
As to `CC(C)NC(=O)N(C)C[C@H]1OCCCC[C@H](C)Oc2ccc(NS(=O)(=O)c3cn(C)cn3)cc2C(=O)N([C@@H](C)CO)C[C@@H]1C`, the cytotoxicity call is “inactive”.
Under `Cc1ccc(S(=O)(=O)N(C)C[C@@H]2OCCCC[C@H](C)Oc3ccc(NC(=O)Nc4ccc(C(F)(F)F)cc4)cc3C(=O)N([C@H](C)CO)C[C@@H]2C)cc1` stands “inactive”; under `Nc1ncnc(N[C@H]2CCS(=O)(=O)C2)c1[N+](=O)[O-]`, “inactive”; under `C[C@@H]1CN([C@H](C)CO)C(=O)c2cccc(NC(=O)c3ccc(-c4nccs4)cc3)c2O[C@H]1CN(C)Cc1ccc(C(F)(F)F)cc1`, “inactive”.
Consider `CC(C)NC(=O)N[C@H]1CC[C@H](CCN)O[C@H]1CO`, for which the cytotoxicity call was “inactive”.
For `C[C@@H]1CN([C@@H](C)CO)C(=O)c2cccc(NS(C)(=O)=O)c2O[C@H]1CN(C)Cc1ccc2c(c1)OCO2`, the cytotoxicity call was “inactive”.
